The record followed here is PubChem BioAssay (NCATS).

Assay [1] deals with Estrogen receptor (Homo sapiens) (UniProt P03372). Kind of assay: qHTS assay for small molecule agonists of estrogen receptor alpha signaling (AID 588514; calls by dose curve;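 also: 0% = vehicle only and 100% = reference agonist; nearly all actives have a fitted effect of over 70% in size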). In outline:
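Cells were plated at 5000/well, incubated 4 hrs at 37 C, dosed with compound titration series, incubated 18 hrs at 37 C, loaded with CCF4 dye for 2 hrs at RT, then fluorescence was read.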
(In general: Quantitative high-throughput screening tests each substance at several concentrations.)

The target of assay [2] is Glucocorticoid receptor (Homo sapiens) (UniProt P04150). Kind of assay: qHTS assay for small molecule agonists of glucocorticoid receptor signaling (AID 588532; active = well fitted curve in the direction sought with a large enough effect in the signal ratio, with a control signal flat; the % refers to the signal ratio;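 also: 100% = dexamethasone at 0.1 µM and 0% = DMSO only wells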). The note with it: HeLa MMTV-bla, beta-lactamase ratio, agonist, 18 h; stronger effect = higher value; percent of dexamethasone control, DMSO zero. In outline:
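Agonist-mode qHTS: GRE-driven beta-lactamase in HeLa cells exposed 18 h to titrated compounds (up to 92 uM), then CCF4 ratio read after 2 h at RT; Hill-fitted EC50, efficacy relative to 0.1 uM dexamethasone.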

Assay [3] has as its target Vitamin D3 receptor (Homo sapiens) (UniProt P11473). Put plainly: qHTS assay for small molecule antagonists of vitamin D receptor signaling (AID 588541; calls by dose curve;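 also: receptor activated by calcitriol during compound treatment; series mostly up to about 77 µM; % is scaled to controls: 0 for no effect and ±100 for the full control effect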). In outline: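 Antagonist-mode beta-lactamase reporter assay: HEK293T VDR-UAS-bla cells were exposed to titrated compound alongside 1-alpha,25-dihydroxyvitamin D3 at 3 nM final for 16 h. Values were normalized to the 50 nM agonist control and DMSO basal, with IC50 and efficacy from Hill equation fits.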

Assay [4] has the same target. Put plainly: qHTS assay for small molecule agonists of vitamin D receptor signaling (AID 588543; calls by dose curve;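 also: 0% = DMSO basal and 100% = reference agonist control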). In outline:
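Agonist-mode beta-lactamase reporter: HEK293T VDR-UAS-bla cells in charcoal-stripped 2% FBS, compound series 16 h 37 C, CCF4 2 h RT. EC50 from Hill fit, scaled against DMSO and 50 nM calcitriol control.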

The nature of assay [5]: qHTS assay for small molecule agonists of retinoid X receptor alpha signaling (AID 588544; calls by dose curve;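 as to activation: 0% = DMSO basal wells and 100% = reference agonist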). The note with it: HEK293T RXRa-UAS-bla, beta-lactamase reporter, 18 h; 530 nm emission.
In assay [6] the target is Retinoic acid receptor RXR-alpha (Homo sapiens) (UniProt P19793). Described as above.
Sequence of Retinoic acid receptor RXR-alpha (Homo sapiens) (P19793 whole entry, looked up): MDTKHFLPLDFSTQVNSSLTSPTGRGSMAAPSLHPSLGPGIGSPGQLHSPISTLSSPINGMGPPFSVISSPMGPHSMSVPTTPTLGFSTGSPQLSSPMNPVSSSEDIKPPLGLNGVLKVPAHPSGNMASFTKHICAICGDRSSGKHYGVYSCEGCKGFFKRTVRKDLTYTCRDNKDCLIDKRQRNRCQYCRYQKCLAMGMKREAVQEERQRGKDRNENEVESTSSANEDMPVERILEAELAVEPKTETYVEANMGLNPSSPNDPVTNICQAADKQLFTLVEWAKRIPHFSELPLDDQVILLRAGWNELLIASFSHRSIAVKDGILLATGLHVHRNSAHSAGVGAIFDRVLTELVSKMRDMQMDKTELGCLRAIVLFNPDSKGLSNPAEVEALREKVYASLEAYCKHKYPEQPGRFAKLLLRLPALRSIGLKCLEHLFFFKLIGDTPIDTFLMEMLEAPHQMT
Assay [7] deals with Thyroid hormone receptor beta (Homo sapiens) (UniProt P10828). Put plainly: qHTS assay for small molecule agonists of thyroid hormone receptor beta signaling (AID 588545; calls by dose curve). The method, boiled down: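 Agonist-mode beta-lactamase reporter assay, HEK 293 cells, 2% charcoal/dextran FBS; cells plated 4 hrs, compound 18 hrs at 37 C, CCF4 2 hrs RT. Normalized to 10 nM T3 (100%) and DMSO (0%); Hill fit gives EC50, efficacy.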
Sequence of Thyroid hormone receptor beta (Homo sapiens) (P10828 whole entry, looked up): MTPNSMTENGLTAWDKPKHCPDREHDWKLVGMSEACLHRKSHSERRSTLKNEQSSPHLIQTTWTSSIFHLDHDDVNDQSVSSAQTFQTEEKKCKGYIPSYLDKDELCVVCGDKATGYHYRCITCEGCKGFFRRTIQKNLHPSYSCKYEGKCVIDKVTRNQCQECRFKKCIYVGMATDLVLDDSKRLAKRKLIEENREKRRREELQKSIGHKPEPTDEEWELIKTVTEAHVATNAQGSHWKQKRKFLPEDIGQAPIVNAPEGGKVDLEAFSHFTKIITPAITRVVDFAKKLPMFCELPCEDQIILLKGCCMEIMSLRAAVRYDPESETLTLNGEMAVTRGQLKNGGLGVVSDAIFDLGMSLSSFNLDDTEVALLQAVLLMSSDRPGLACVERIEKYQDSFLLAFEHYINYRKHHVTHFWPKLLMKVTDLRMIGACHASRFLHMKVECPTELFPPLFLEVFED

Assay [8] is described as follows: qHTS assay for small molecule antagonists of retinoid X receptor alpha signaling (AID 588546; active = well fitted inhibition curve with a large enough effect in the signal ratio, with a control signal flat, not every such curve was filed as active; the % refers to the signal ratio;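 also: cells stimulated with 9-cis-retinoic acid as agonist; % is scaled to controls: 0 for no effect and ±100 for the full control effect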). The note with it: HEK293T RXRa-UAS-bla, beta-lactamase ratio, antagonist mode; measured here: W530 green channel, cytotoxicity proxy. In outline:
(§1)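 Beta-lactamase reporter inhibition, read as CCF4 fluorescence ratio (ex 405, em 460/530 nm) after 2 h at RT. HEK293T UAS-bla cells, 2500/well, were stimulated with 9-cis-RA at 500 or 100 nM final alongside test compound for 18 h at 37 C.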

The target in assay [9] is Retinoic acid receptor RXR-alpha (Homo sapiens) (UniProt P19793). The description is as above. The note with it: HEK293T RXRa-UAS-bla, beta-lactamase ratio, antagonist mode. In outline:
as §1

Assay [10] is described as follows: qHTS assay for small molecule activators of the p53 signaling pathway (AID 651743; active = well fitted activation curve with a large enough effect in the signal ratio, not every such curve was filed as active; the % refers to the signal ratio; also: series mostly up to about 92 µM; % of control where 0% means no effect). The note with it: HCT-116 p53RE-bla, beta-lactamase FRET ratio, 16 h; activation: stronger effect = higher value. The method, boiled down: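 Read-out is fluorescence intensity from the LiveBLAzer B/G FRET substrate, added for 2 hours at room temperature after HCT-116 p53RE-bla cells had been incubated with compounds for 16 hours at 37 C.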

Assay [11] can be described thus: qHTS assay for environmental chemicals that activate the Aryl hydrocarbon Receptor (AhR) signaling pathway (AID 651777). Also: % of control where 0% means no effect; nearly all actives have a fitted effect of over 15% in size. The note with it: 1A2-DRE human hepatoma cells, luciferase, 24 h; activation: stronger effect = higher value. The method, boiled down: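 Following a 24 hr incubation with test chemicals at 37 C and 5% CO2, 1A2-DRE human hepatoma cells received One-Glo reagent; after 30 min at room temperature, luciferase output reflected CYP1A2 induction via AhR.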

Assay [12] addresses Peroxisome proliferator-activated receptor alpha (Homo sapiens) (UniProt Q07869). Kind of assay: qHTS assay for small molecule agonists of the peroxisome proliferator-activated receptor alpha (PPARalpha) signaling pathway (AID 651778). Also: % of control where 0% means no effect. The note with it: PathHunter PPARalpha complementation, chemiluminescence, 6 h; max response: stronger effect = higher value. In outline:
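Chemiluminescence from complemented enzyme reported PPARalpha activation in cells after 6 hr of compound treatment at 37 C. The detection reagent was incubated for 60 min at room temperature, and compounds were scored as agonists.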

Assay [13] can be described thus: qHTS assay for small molecule agonists of the antioxidant response element (ARE) signaling pathway measured by Nrf2-dependant transcriptional activity - cell viability counter screen (AID 720653; active = well fitted curve in the direction sought with a large enough effect in the repeat runs; an effect the other way counts as inactive or inconclusive; also: % is scaled to controls: 0 for no effect and ±100 for the full control effect). The note with it: ARE-bla HepG2 viability, CellTiter-Glo ATP luminescence, 16 h; max response: stronger effect = lower value. The method, boiled down: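 Cytotoxicity counter screen: intracellular ATP quantified by CellTiter-Glo luminescence in the same ARE-bla HepG2 plates, after 16 h compound exposure and a 2 h beta-lactamase substrate step.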

The nature of assay [14]: qHTS assay for cell viability of HEK293 cells (AID 743288). Also: % is scaled to controls: 0 for no effect and ±100 for the full control effect; nearly all actives have a fitted effect of over 50% in size. The note with it: ATP luminescence (CellTiter-Glo), 18 h; max response: stronger effect = lower value. In outline:
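Total intracellular ATP, measured with a luciferase-coupled reagent, indicates the number of viable HEK293 cells. Exposure to test chemicals lasts 18 h at 37 C in 1,536-well format at 2,000 cells/well.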

A short description of assay [15]: qHTS assay for cell viability of the p53RE-bla HCT-116 cell line (AID 743292). Also: % is scaled to controls: 0 for no effect and ±100 for the full control effect; nearly all actives have a fitted effect of over 55% in size. In outline: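 After plating at 4,000 cells per well and a 5 h rest at 37 C, HCT-116 cells carrying p53RE-bla received test chemicals in DMSO. Sixteen hours later at 37 C, CellTiter-Glo was added and luminescence recorded following 30 min at room temperature.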
The nature of assay [16]: NCATS anti-infectives library activity on HEK293 viability as a counter-qHTS vs the C. elegans viability qHTS (AID 1745854).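 Also: HEK293 cells exposed to compounds for 24 hr before the viability read; % is scaled to controls: 0 for no effect and ±100 for the full control effect.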 In outline:
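Compounds were acoustically plated (several concentrations, 1:5, final up to 41.7 uM), then 1500 HEK293 cells added per well and incubated 24 hr at 37C, 5% CO2. CellTiter-Glo was added and luminescence read after 10 min.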

Assay [17] in a line: NCATS anti-infectives library activity on the primary C. elegans qHTS viability assay (AID 1745855; calls by dose curve; also: potency is read from the fitted curve at half-maximal effect). In outline:
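Viability read-out is GFP fluorescence of PE254-GFP-FLuc C. elegans, measured by laser cytometry (488 nm) at day 0, 3 and 7. Ten L1 worms per well were incubated 7 days at 21 °C with compounds and bacterial capsules in S medium.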

For assay [18], the target named is Nuclear receptor subfamily 1 group I member 2 (Rattus norvegicus) (UniProt Q9R1A7). Kind of assay: qHTS assay for small molecule activators of the rat pregnane X receptor (rPXR) signaling pathway (AID 651751; call rule not given here; also: 0% is about no effect). The note with it: rPXR reporter cells, luciferase (One-Glo), 24 h.
Sequence of Nuclear receptor subfamily 1 group I member 2 (Rattus norvegicus) (Q9R1A7 whole entry, looked up): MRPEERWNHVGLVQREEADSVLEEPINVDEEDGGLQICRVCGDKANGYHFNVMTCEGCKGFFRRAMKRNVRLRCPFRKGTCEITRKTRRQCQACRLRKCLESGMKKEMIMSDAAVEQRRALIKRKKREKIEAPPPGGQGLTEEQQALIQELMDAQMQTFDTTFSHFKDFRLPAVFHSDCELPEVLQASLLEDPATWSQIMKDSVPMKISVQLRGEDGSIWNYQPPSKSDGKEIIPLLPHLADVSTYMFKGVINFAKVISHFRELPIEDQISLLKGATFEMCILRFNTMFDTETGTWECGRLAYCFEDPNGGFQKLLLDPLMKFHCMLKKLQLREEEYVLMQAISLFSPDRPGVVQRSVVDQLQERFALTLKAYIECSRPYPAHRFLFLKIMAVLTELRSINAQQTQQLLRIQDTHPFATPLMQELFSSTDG
Assay [19] in a line: qHTS assay for small molecule activators of the human pregnane X receptor (PXR) signaling pathway (AID 720659; call rule not given here; also: 0% is about no effect).

Structures are written as SMILES. Results filed as inconclusive are left out. Calls of active or inactive are those of the source. Unless noted, calls follow the shape of the dose curve; as a rule, active = well fitted curve in the direction sought with a large enough effect; inconclusive = small, poorly fitted or top-dose-only effect, or another doubt; inactive = no such curve, though single readings can be large; an effect the other way counts as inactive or inconclusive.

Sequence of Vitamin D3 receptor (Homo sapiens) (P11473 whole entry, looked up): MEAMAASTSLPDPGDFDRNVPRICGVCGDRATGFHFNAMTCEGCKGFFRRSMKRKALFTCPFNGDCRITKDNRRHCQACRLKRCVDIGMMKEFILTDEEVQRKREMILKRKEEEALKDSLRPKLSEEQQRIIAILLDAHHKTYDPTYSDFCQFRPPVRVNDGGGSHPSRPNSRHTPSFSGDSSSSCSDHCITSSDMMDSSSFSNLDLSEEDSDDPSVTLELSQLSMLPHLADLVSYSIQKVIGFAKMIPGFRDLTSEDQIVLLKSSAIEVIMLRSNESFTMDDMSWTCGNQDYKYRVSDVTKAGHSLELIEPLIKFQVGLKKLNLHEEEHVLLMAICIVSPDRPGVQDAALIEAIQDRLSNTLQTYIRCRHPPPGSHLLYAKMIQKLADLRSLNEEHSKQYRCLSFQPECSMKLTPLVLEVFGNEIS
Sequence of Estrogen receptor (Homo sapiens) (P03372 whole entry, looked up): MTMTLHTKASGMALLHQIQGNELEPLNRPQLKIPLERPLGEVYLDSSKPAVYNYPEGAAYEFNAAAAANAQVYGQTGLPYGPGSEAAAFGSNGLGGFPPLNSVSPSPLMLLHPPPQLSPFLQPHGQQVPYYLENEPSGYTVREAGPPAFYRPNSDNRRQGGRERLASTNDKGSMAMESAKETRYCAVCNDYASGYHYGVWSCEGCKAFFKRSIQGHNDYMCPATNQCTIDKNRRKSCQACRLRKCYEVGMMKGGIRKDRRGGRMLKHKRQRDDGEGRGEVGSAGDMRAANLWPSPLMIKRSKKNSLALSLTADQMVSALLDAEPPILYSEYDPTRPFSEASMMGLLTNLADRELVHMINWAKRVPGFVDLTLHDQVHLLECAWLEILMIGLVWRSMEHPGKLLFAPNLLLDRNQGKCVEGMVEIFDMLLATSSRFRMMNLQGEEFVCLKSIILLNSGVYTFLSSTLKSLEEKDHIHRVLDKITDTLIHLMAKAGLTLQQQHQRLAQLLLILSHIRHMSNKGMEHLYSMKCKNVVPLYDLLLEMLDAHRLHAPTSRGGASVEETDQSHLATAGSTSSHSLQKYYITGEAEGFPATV
Sequence of Peroxisome proliferator-activated receptor alpha (Homo sapiens) (Q07869 whole entry, looked up): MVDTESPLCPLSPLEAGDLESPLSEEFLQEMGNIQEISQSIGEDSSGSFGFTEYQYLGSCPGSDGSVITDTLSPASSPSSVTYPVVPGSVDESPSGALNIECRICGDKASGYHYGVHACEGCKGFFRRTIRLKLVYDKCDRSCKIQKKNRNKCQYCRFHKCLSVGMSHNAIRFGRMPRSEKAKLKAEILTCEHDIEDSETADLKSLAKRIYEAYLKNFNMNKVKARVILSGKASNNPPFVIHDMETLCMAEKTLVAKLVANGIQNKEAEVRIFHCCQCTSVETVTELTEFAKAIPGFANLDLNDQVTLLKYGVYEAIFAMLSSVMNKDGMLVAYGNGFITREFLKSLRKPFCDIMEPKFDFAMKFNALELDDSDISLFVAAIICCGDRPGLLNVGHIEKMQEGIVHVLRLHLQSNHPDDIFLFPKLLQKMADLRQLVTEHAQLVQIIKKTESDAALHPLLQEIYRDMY
Sequence of Glucocorticoid receptor (Homo sapiens) (P04150 whole entry, looked up): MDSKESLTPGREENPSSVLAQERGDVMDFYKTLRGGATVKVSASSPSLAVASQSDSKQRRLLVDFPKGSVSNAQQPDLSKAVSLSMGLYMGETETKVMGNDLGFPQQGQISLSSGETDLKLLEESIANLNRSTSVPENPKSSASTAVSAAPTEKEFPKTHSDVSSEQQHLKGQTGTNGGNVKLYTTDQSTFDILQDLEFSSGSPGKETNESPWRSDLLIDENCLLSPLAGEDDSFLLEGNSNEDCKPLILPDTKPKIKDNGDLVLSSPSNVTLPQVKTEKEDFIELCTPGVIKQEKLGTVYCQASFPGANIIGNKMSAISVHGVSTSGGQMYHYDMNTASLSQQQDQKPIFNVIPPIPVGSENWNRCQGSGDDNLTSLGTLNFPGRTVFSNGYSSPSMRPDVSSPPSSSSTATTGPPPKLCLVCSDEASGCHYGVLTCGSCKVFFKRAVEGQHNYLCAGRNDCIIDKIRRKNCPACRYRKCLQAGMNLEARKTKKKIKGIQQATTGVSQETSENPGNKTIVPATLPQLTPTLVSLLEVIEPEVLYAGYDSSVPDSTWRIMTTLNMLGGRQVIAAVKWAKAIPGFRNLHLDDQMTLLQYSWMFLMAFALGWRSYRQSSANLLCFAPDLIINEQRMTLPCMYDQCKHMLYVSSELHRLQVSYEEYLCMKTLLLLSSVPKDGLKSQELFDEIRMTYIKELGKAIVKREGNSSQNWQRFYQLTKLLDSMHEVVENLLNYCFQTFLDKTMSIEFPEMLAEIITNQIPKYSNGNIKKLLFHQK

Turning to `O=C(O[C@@H]1Cc2c(O)cc(O)cc2O[C@@H]1c1cc(O)c(O)c(O)c1)c1cc(O)c(O)c(O)c1`, the Potency entry in assay [1], in assay [15] and in [16] was “inactive” throughout. The activation is 4.83% (inactive) in [2], -1.73% (inactive) in assay [10] and -3.33% (inactive) in assay [11]. Also, the outcome in assay [3], in [4], in assay [6], in assay [7] and in assay [19] was inactive. For the same compound, the max response was -0.202% in [5]; -13.5% in assay [8]; -1.14% (inactive) in [9]; -1.73% (inactive) in [12]; -12.8% (inactive) in assay [13]; -1.55% (inactive) in assay [14]. Also, the max response in assay [18] is -1.38% (inactive). Further, in assay [17], the Potency is 163 nM (active).

As for `CCCCCCCCCCCCCCCc1cccc(O)c1C(=O)O`, the Potency result in assay [16] and in assay [17] was “inactive” each time.

Turning to `CNC(=O)[C@@H](NC(=O)[C@H](CCCc1ccccc1)[C@H](C)N(O)C=O)C(C)(C)C`, the Potency result in [16] was “inactive”.

Take `Cc1cccc2c3c(ccc12)C1=C(C(=O)C3=O)[C@@H](C)CO1`: the Potency result in [16] was “inactive”.
